A selection: hits, their analogues and other compounds. The true share with any hit is near 3.2%.
PME-1 Maybridge = inhibitors of human PME-1 in Maybridge library | AID 2291, 2010 | hit rate 0.5% among 16,000 | Protein phosphatase methylesterase 1 (Homo sapiens), Q9Y570 | inhibition, % at 9 µM | recombinant PME-1, FP-Rh probe fluorescence polarization; in the data active = inhibition above about 30%
TLR4 MyD88 blk = inhibitors of human TLR4-MyD88 binding; Toll-like receptor 4 (Homo sapiens), O00206; Cell-based TLR4-MyD88 binding inhibition assay; hit rate 0.06% among 16,000; inhibition, % at 10 µM; in the data active = inhibition above about 45%
NOTCH ag = agonists of NOTCH signaling | NOTCH signaling luciferase reporter cells, luminescence | activation, % at 2.5 µM | hit rate 0.4% among 15,000 | AID 434982, 2010; in the data active = activation above about 2.2%
rat GALR2 ag = agonists of rat galanin receptor 2 (GALR2). Galanin receptor type 2 (Rattus norvegicus), O08726. cell-based GALR2 agonist screen. activation, % at 10 µM. hit rate 0.5% among 16,000; in the data active = activation above about 15%
KOR antag MB = antagonists of human kappa opioid receptor OPRK1, Maybridge library | AID 652031, 2013 | inhibition, % at 9 µM | hit rate 0.4% among 16,000 | OPRK1 cells, antagonist mode, fluorescence readout | Kappa-type opioid receptor (Homo sapiens), P41145; in the data active = inhibition above about 50%
Target sequence (P41145 whole entry, looked up): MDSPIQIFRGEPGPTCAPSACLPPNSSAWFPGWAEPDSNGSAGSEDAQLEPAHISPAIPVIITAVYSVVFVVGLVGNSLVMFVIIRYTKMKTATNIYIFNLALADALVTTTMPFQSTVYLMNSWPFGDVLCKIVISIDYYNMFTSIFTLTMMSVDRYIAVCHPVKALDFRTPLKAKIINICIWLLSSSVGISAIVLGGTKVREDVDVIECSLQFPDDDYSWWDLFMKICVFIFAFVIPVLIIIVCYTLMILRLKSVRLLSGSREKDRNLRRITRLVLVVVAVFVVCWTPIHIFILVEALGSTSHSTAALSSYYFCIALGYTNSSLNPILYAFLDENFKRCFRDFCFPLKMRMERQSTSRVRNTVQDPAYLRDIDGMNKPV
S1P1 ag = activates the human S1P1 receptor; Sphingosine 1-phosphate receptor 1 (Homo sapiens), P21453; S1P1 agonist cell-based reporter assay; activation, % at 4.5 µM; hit rate 1.5% among 16,000; in the data active = activation above about 80%
* hit, by the source's call.

For O=C(NNC(=O)c1ccccc1[N+](=O)[O-])c1cc2c(s1)-c1ccccc1CC2 the results were PME-1 Maybridge 4, TLR4 MyD88 blk -11, NOTCH ag 2.4*, rat GALR2 ag -9, KOR antag MB 5 and S1P1 ag -6.
`CN1c2ccsc2C(=O)/C(=N\Nc2cccc(C(F)(F)F)c2)S1(=O)=O` gave PME-1 Maybridge 0, TLR4 MyD88 blk 11, NOTCH ag -1, rat GALR2 ag -8, KOR antag MB -4 and S1P1 ag 87*.
Cc1cc(-c2onc(C)c2C(=O)O/N=C(\N)c2cccc(C(F)(F)F)c2)no1 was read as PME-1 Maybridge -3, TLR4 MyD88 blk 21, NOTCH ag -1, rat GALR2 ag -9, KOR antag MB 20 and S1P1 ag -8.
`Cc1nccc(-c2cccc(NN=C(C#N)C#N)c2)n1` gave PME-1 Maybridge 0, TLR4 MyD88 blk -3, NOTCH ag 0, rat GALR2 ag -9, KOR antag MB -1 and S1P1 ag 104*.
Cc1ccc(CSc2nnc(-c3cnccn3)s2)cc1 was read as PME-1 Maybridge 4, TLR4 MyD88 blk 8, NOTCH ag 0, rat GALR2 ag -1, KOR antag MB -3 and S1P1 ag 93*.
For Fc1ccc(CSc2nnc(-c3ccncc3)s2)cc1 the results were PME-1 Maybridge 13, TLR4 MyD88 blk 11, NOTCH ag 0, rat GALR2 ag -3, KOR antag MB 12 and S1P1 ag 101*.
`CC(=O)c1ccc(-c2cc(C(F)(F)F)ccc2Cl)o1` gave PME-1 Maybridge -4, TLR4 MyD88 blk 3, NOTCH ag 0, rat GALR2 ag -3, KOR antag MB 8 and S1P1 ag -8.
O=c1ccc([N+](=O)[O-])cn1C1CCCCO1 (centres undefined) was read as PME-1 Maybridge 2, TLR4 MyD88 blk 22, NOTCH ag -1, rat GALR2 ag -4, KOR antag MB 4 and S1P1 ag 94*.
`CCc1nc2ccccc2nc1N1CCN(S(=O)(=O)c2ccccc2)CC1` gave PME-1 Maybridge 11, TLR4 MyD88 blk -3, NOTCH ag -1, rat GALR2 ag 0, KOR antag MB -26 and S1P1 ag 2.
For CCOC(=O)[C@@H](N)CCSC the results were PME-1 Maybridge 6, TLR4 MyD88 blk 0, NOTCH ag 0, rat GALR2 ag -3, KOR antag MB 52* and S1P1 ag -1.
For Cc1nn(C(=O)c2ccccc2)c(C)c1Oc1ccc(Cl)cc1 the results were PME-1 Maybridge 1, TLR4 MyD88 blk 12, NOTCH ag 3.9*, rat GALR2 ag -5, KOR antag MB -8 and S1P1 ag 14.
`O=[N+]([O-])c1cc(Br)c(Oc2cncc(Cl)c2)cc1Oc1cncc(Cl)c1` gave PME-1 Maybridge 52*, TLR4 MyD88 blk 1, NOTCH ag 0, rat GALR2 ag -10, KOR antag MB -10 and S1P1 ag 23.
OC(COc1ccc(C23CC4CC(CC(C4)C2)C3)cc1)CN1CCCCC1 (centres undefined) was read as PME-1 Maybridge 2, TLR4 MyD88 blk -6, NOTCH ag 0, rat GALR2 ag 27*, KOR antag MB 38 and S1P1 ag -5.
Screening COc1ccc(OCCNC(=O)c2ccc(OC(F)(F)F)cc2)cc1 returned PME-1 Maybridge 3, TLR4 MyD88 blk 2, NOTCH ag 0, rat GALR2 ag -3, KOR antag MB -14 and S1P1 ag -11.
For Cn1nc(C(C)(C)C)cc1C(=O)NCc1ccc2c(c1)CCO2 the results were PME-1 Maybridge -1, TLR4 MyD88 blk 4, NOTCH ag 0, rat GALR2 ag -9, KOR antag MB -14 and S1P1 ag 80*.
Screening N#C/C(=C\Nc1ccc(F)c(Cl)c1)C(=O)C1CC1 returned PME-1 Maybridge 0, TLR4 MyD88 blk -1, NOTCH ag -1, rat GALR2 ag -4, KOR antag MB -16 and S1P1 ag -16.
COc1ccc(NC(=S)NC(=O)c2ccccc2)c([N+](=O)[O-])c1 was read as PME-1 Maybridge 8, TLR4 MyD88 blk -4, NOTCH ag 0, rat GALR2 ag -6, KOR antag MB 0 and S1P1 ag 2.
`C/C(=C\C#N)NC(=O)c1nccnc1C(=O)O` gave PME-1 Maybridge 0, TLR4 MyD88 blk -5, NOTCH ag 0, rat GALR2 ag -5, KOR antag MB -11 and S1P1 ag -7.

Screens as filed in PubChem.
